Measurements published in the supplement of paper PMC12494721.
Structures can show the parent of a compound that is named as a salt.

Assays:
Conditions in all cases: incubation time: 27 h, anaerobic, 37 °C;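 for the amine columns active = adjusted P below 0.05 in both replicates with a change the same way and a mean fold change under 0.8 or over 1.25; inactive = the rest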
[1] = system: Clostridium sporogenes DSM 1664; assay: growth (OD595) fold change vs plate DMSO controls (fold change (ratio)); higher = more growth
Outline: (§1)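 The reported measure is growth: the fold change against the median of DMSO controls on the plate. Absorbance at 595 nm from anaerobic 96-well mGAM cultures grown for 27 h at 37 °C was blank-subtracted, corrected for background with 20 µM compound solutions in water, and converted to OD with a calibration factor of 5. Fold changes above 1.5 appear as NA, and values are the mean of 2 biological replicates.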

Escherichia coli IAI1 [2] = assay: as above
Outline: as §1

[3] = system: Klebsiella aerogenes DSM 30053; assay: as above
Outline: as §1

[4] = system: Ruminococcus gnavus DSM 108212; assay: as above
Outline: as §1

[5] = system: Klebsiella aerogenes DSM 30053; assay: fold change of Histamine concentration vs plate DMSO controls (fold change (ratio)); higher = more amine produced, active = hit call of the paper (significant change in both replicates, either direction)
Outline: (§2)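 Amine values are fold changes relative to DMSO-only wells on the same plate. They derive from 27 h, 37 °C anaerobic mGAM cultures of four gut bacterial strains in 80 µL wells, dosed at 20 µM final, or 50 µM final for sweeteners. Extraction of the whole culture, LC–triple-quadrupole MS in dynamic MRM mode, external calibration curves and within-batch drift correction were used, with 2 biological replicates averaged.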

[6] = system: Clostridium sporogenes DSM 1664; assay: fold change of Tryptamine concentration vs plate DMSO controls (fold change (ratio)); higher = more amine produced, active = hit call of the paper (significant change in both replicates, either direction)
Outline: as §2

[7] = system: Ruminococcus gnavus DSM 108212; assay: as above
Outline: as §2

Escherichia coli IAI1 [8] = assay: fold change of Putrescine concentration vs plate DMSO controls (fold change (ratio)); higher = more amine produced, active = hit call of the paper (significant change in both replicates, either direction)
Outline: as §2

[9] = system: Klebsiella aerogenes DSM 30053; assay: as above
Outline: as §2

Escherichia coli IAI1 [10] = assay: fold change of Cadaverine concentration vs plate DMSO controls (fold change (ratio)); higher = more amine produced, active = hit call of the paper (significant change in both replicates, either direction)
Outline: as §2

[11] = system: Klebsiella aerogenes DSM 30053; assay: as above
Outline: as §2

[12] = system: Ruminococcus gnavus DSM 108212; assay: fold change of 2-Phenylethylamine concentration vs plate DMSO controls (fold change (ratio)); higher = more amine produced, active = hit call of the paper (significant change in both replicates, either direction)
Outline: as §2

SMILES | growth [1] | growth (Escherichia coli IAI1 [2]) | growth [3] | growth [4] | fold change of Histamine concentration [5] | fold change of Tryptamine concentration [6] | fold change of Tryptamine concentration [7] | fold change of Putrescine concentration (Escherichia coli IAI1 [8]) | fold change of Putrescine concentration [9] | fold change of Cadaverine concentration (Escherichia coli IAI1 [10]) | fold change of Cadaverine concentration [11] | fold change of 2-Phenylethylamine concentration [12]
O=C(O)COc1nn(Cc2ccccc2)c2ccccc12 [Bendazac] (20 µM) | 1.19 | 1.05 | 1.05 | 1.02 | 0.954 (inactive) | 0.948 (inactive) | 0.986 (inactive) | 0.975 (inactive) | 1 (inactive) | 0.973 (inactive) | 1 (inactive) | 0.993 (inactive)
CC(C)NC[C@H](O)COc1cccc2ccccc12 [(S)-(-)-Propranolol hydrochloride] (20 µM) | 0.943 | 1.03 | 1.07 | 1.14 | 0.885 (inactive) | 1.02 (inactive) | 1 (inactive) | 0.986 (inactive) | 0.993 (inactive) | 0.968 (inactive) | 1.01 (inactive) | 1.02 (inactive)
COc1cc2/c(=N/c3ccc(Br)cc3F)nc[nH]c2cc1OCC1CCN(C)CC1 [Vandetanib] (20 µM) | 1.15 | 1.07 | 1.06 | 0.995 | 1.01 (inactive) | 1.04 (inactive) | 1.11 (inactive) | 0.989 (inactive) | 0.907 (inactive) | 0.992 (inactive) | 1.1 (inactive) | 1.14 (inactive)
CCCCC1C(=O)N(c2ccccc2)N(c2ccc(O)cc2)C1=O (stereo unspecified) [Oxyphenbutazone] (20 µM) | 1.01 | 1 | 1.2 | 1.09 | 0.888 (inactive) | 1.3 (inactive) | 1.14 (inactive) | 1.21 (inactive) | 0.877 (inactive) | 0.973 (inactive) | 1.14 (inactive) | 1.23 (inactive)
CC(=O)Oc1ccccc1C(=O)O [Acetylsalicylic acid] (20 µM) | 1.11 | 0.986 | 1.04 | 1.17 | 0.992 (inactive) | 1.03 (inactive) | 1.18 (inactive) | 0.992 (inactive) | 0.998 (inactive) | 0.93 (inactive) | 1.05 (inactive) | 1.18 (inactive)
CN1CCCCC1CCN1c2ccccc2Sc2ccc([S+](C)[O-])cc21 (stereo unspecified) [Mesoridazine besylate] (20 µM) | 1.12 | 0.991 | 0.974 | 0.756 | 1.1 (inactive) | 0.992 (inactive) | 1.02 (inactive) | 1 (inactive) | 1.02 (inactive) | 1.01 (inactive) | 0.978 (inactive) | 0.987 (inactive)
O=C(CCCCCCC(=O)Nc1ccccc1)NO [Vorinostat] (20 µM) | 0.808 | 1.07 | 0.974 | 1.04 | 1.17 (inactive) | 0.962 (inactive) | 1.05 (inactive) | 1.11 (inactive) | 0.99 (inactive) | 0.99 (inactive) | 0.967 (inactive) | 1.1 (inactive)
CCN1/C(=C/C=C/C=C/c2sc3ccccc3[n+]2CC)Sc2ccccc21 [Dithiazanine iodide] (20 µM) | 0.625 | 0.879 | 0.837 | 1.24 | 0.924 (inactive) | 0.849 (inactive) | 0.749 (active) | 1.05 (inactive) | 1.01 (inactive) | 1.07 (inactive) | 0.995 (inactive) | 0.699 (active)
CN1CCCN(C(c2ccccc2)c2ccc(Cl)cc2)CC1 (stereo unspecified) [Homochlorcyclizine dihydrochloride] (20 µM) | 1.12 | 0.99 | 1 | 0.861 | 0.994 (inactive) | 0.989 (inactive) | 0.918 (inactive) | 1.03 (inactive) | 1.01 (inactive) | 0.885 (inactive) | 1.01 (inactive) | 0.983 (inactive)
CCOC(=O)NNc1nncc2ccccc12 [Todralazine hydrochloride] (20 µM) | 0.521 | 1.14 | 1.04 | 1 | 0.967 (inactive) | 0.506 (inactive) | 0.955 (inactive) | 1.02 (inactive) | 0.984 (inactive) | 1.04 (inactive) | 1.01 (inactive) | 1.03 (inactive)
COC(=O)[C@H]1[C@H]2C[C@@H]3c4[nH]c5cc(OC)ccc5c4CCN3C[C@H]2C[C@@H](OC(=O)c2cc(OC)c(OC)c(OC)c2)[C@@H]1OC [Reserpine] (20 µM) | 1.21 | 0.987 | 1.02 | 1.01 | 0.943 (inactive) | 1.07 (inactive) | 1.04 (inactive) | 0.935 (inactive) | 0.983 (inactive) | 0.966 (inactive) | 1.01 (inactive) | 1.07 (inactive)
CC(C)=CCOc1ccc(/C=C/C(=O)c2ccc(OCC=C(C)C)cc2OCC(=O)O)cc1 [Sofalcone] (20 µM) | 0.713 | 0.964 | 0.98 | 0.927 | 1 (inactive) | 0.425 (active) | 0.669 (active) | 1.01 (inactive) | 1 (inactive) | 1.03 (inactive) | 0.992 (inactive) | 0.689 (inactive)
COc1cccc2c1C(=O)c1c(O)c3c(c(O)c1C2=O)C[C@@](O)(C(C)=O)C[C@@H]3O[C@H]1C[C@H](N)[C@H](O)[C@H](C)O1 [Daunorubicin hydrochloride] (20 µM) | 0.967 | 0.972 | 0.997 | 1.13 | 1.01 (inactive) | 0.941 (inactive) | 0.986 (inactive) | 0.988 (inactive) | 1.02 (inactive) | 1.09 (inactive) | 1.04 (inactive) | 0.967 (inactive)
CN(C)CCN(Cc1ccccc1)c1ccccn1 [Tripelennamine hydrochloride] (20 µM) | 1.03 | 0.99 | 1.02 | 0.946 | 0.957 (inactive) | 1.01 (inactive) | 1.02 (inactive) | 0.85 (inactive) | 1.01 (inactive) | 1.38 (active) | 1 (inactive) | 1.03 (inactive)
CC(N)(Cc1ccc(O)c(O)c1)C(=O)O (stereo unspecified) [(L) Methyldopa] (20 µM) | 0.936 | 0.99 | 1 | 0.89 | 1.06 (inactive) | 1 (inactive) | 1.11 (inactive) | 0.882 (inactive) | 1.06 (inactive) | 0.965 (inactive) | 1.07 (inactive) | 1.26 (active)
O=C(Oc1ccccc1)n1c(C(F)(F)F)nc2cc(Cl)c(Cl)cc21 (20 µM) | 0.822 | 0.604 | 0.714 | 0.827 | 1.39 (active) | 1.11 (inactive) | 0.875 (inactive) | 1.38 (active) | 0.931 (inactive) | 1.59 (active) | 0.926 (inactive) | 0.917 (inactive)
CC(=O)CC(c1ccc([N+](=O)[O-])cc1)c1c(O)c2ccccc2oc1=O (stereo unspecified) [Acenocoumarol] (20 µM) | 0.894 | 1.02 | 1.02 | 0.886 | 0.909 (inactive) | 0.94 (inactive) | 1.01 (inactive) | 1.05 (inactive) | 0.989 (inactive) | 1.01 (inactive) | 1.01 (inactive) | 1.02 (inactive)
C[C@]12C[C@H](O)[C@H]3[C@@H](CCC4=CC(=O)CC[C@@]43C)[C@@H]1CC[C@@H]2C(=O)CO [Corticosterone] (20 µM) | 0.994 | 1.05 | 1.07 | 1.11 | 0.992 (inactive) | 0.971 (inactive) | 0.998 (inactive) | 1.05 (inactive) | 0.99 (inactive) | 1.01 (inactive) | 1 (inactive) | 1.04 (inactive)
Nc1nc(N)c2nc(-c3ccccc3)c(N)nc2n1 [Triamterene] (20 µM) | 1.09 | 0.967 | 0.969 | 1.25 | 1.05 (inactive) | 0.928 (inactive) | 0.966 (inactive) | 0.8 (inactive) | 1.01 (inactive) | 1.04 (inactive) | 0.988 (inactive) | 0.907 (inactive)
NC(=O)OCC(O)COc1ccc(Cl)cc1 (stereo unspecified) [Chlorphensin carbamate] (20 µM) | 1.02 | 1.02 | 0.951 | 1.2 | 0.969 (inactive) | 0.996 (inactive) | 0.995 (inactive) | 1 (inactive) | 0.913 (inactive) | 0.951 (inactive) | 1.02 (inactive) | 1.07 (inactive)
COc1ccccc1Oc1c(NS(=O)(=O)c2ccc(C(C)(C)C)cc2)nc(-c2ncccn2)nc1OCCO [Bosentan] (20 µM) | 1.15 | 1.14 | 1.23 | 1.2 | 0.938 (inactive) | 0.987 (inactive) | 0.978 (inactive) | 1.09 (inactive) | 1.05 (inactive) | 1.03 (inactive) | 1.04 (inactive) | 0.959 (inactive)
O=C1NS(=O)(=O)c2ccccc21 [Saccharin] (50 µM) | 0.975 | 1.02 | 0.976 | 1.11 | 1.01 (inactive) | 1.02 (inactive) | 1 (inactive) | 1.05 (inactive) | 1.01 (inactive) | 1.06 (inactive) | 0.996 (inactive) | 1.02 (inactive)
CC[C@H]1OC(=O)[C@H](C)[C@@H](O[C@H]2C[C@@](C)(OC)[C@@H](O)[C@H](C)O2)[C@H](C)[C@@H](O[C@@H]2O[C@H](C)C[C@H](N(C)C)[C@H]2O)[C@](C)(O)C[C@@H](C)C(=O)[C@H](C)[C@@H](O)[C@]1(C)O [Erythromycin] (20 µM) | 0.0078 | 0.762 | 1.16 | 0.129 | 0.3 (inactive) | 0.0554 (active) | 0.144 (active) | 0.459 (inactive) | 0.936 (inactive) | 0.942 (inactive) | 1.07 (inactive) | 0.137 (active)
